The panel holds about 83,000 compounds, 20% with a hit somewhere; the sample as a whole holds those more often.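 Compound tested at a single concentration for 48 hours in 96-well plates; a percent growth value below 10 was scored as active.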 A number with no mark means an inactive call. Activity calls are given as the source filed them.
How the values were obtained:
Assay in all cases: NCI-60 one-dose screen, 48 h (100 = growth as untreated, 0 = no growth, -100 = all killed)
Details in all cases: 10 µM unless noted
NCI-H23 lung = tested on: NCI-H23 lung
NCI-H226 lung = tested on: NCI-H226 lung
NCI-H322M lung = tested on: NCI-H322M lung
HOP-62 NSCLC = tested on: HOP-62 NSCLC
NCI-H460 lung = tested on: NCI-H460 lung
HOP-92 NSCLC = tested on: HOP-92 NSCLC
NCI-H522 lung = tested on: NCI-H522 lung
A549/ATCC NSCLC = tested on: A549/ATCC NSCLC
786-0 renal = tested on: 786-0 renal
COLO 205 colon = tested on: COLO 205 colon
DU-145 prostate = tested on: DU-145 prostate
K-562 leukemia = tested on: K-562 leukemia
MALME-3M melanoma = tested on: MALME-3M melanoma
MDA-MB-231 breast = tested on: MDA-MB-231 breast
RXF 393 renal = tested on: RXF 393 renal
SF-268 CNS = tested on: SF-268 CNS
SF-295 CNS = tested on: SF-295 CNS
SF-539 CNS = tested on: SF-539 CNS
M14 melanoma = tested on: M14 melanoma
UACC-257 melanoma = tested on: UACC-257 melanoma

SMILES | growth (NCI-H23 lung) | growth (NCI-H226 lung) | growth (NCI-H322M lung) | growth (HOP-62 NSCLC) | growth (NCI-H460 lung) | growth (HOP-92 NSCLC) | growth (NCI-H522 lung) | growth (A549/ATCC NSCLC) | growth (786-0 renal) | growth (COLO 205 colon) | growth (DU-145 prostate) | growth (K-562 leukemia) | growth (MALME-3M melanoma) | growth (MDA-MB-231 breast) | growth (RXF 393 renal) | growth (SF-268 CNS) | growth (SF-295 CNS) | growth (SF-539 CNS) | growth (M14 melanoma) | growth (UACC-257 melanoma)
Nc1c(C(=O)Nc2cccc3ccccc23)sc2nc3c(cc12)CCCC3 | 23.1% | 63.1% | 51.7% | 29.9% | 16.4% | 44% | 11.7% | 17.8% | 34.7% | -3.36% (active) | 19.3% | 9.59% (active) | 78% | 33.2% | 27.4% | 50.1% | 14.6% | 8.91% (active) | 7.77% (active) | 
C[C@]12CC[C@@H]3c4ccc(O)cc4CC[C@H]3[C@@H]1C[C@H](O)[C@@H]2O | 91.2% | 85% | 88.7% | 94.2% | 95.2% | 99.2% | 98.3% | 97.9% | 106% | 102% | 94.9% | 118% | 95.8% | 94.4% | 86.9% | 89.8% | 92.5% | 92.1% | 90.9% | 
NC1(N)C=CC2=C(C=C1)C1(N)C3=C(C=CC(N)(N)C=C3)N2C2(N)C3=C(C=CC(N)(N)C=C3)N1C1=C2C=CC(N)(N)C=C1 | 79.5% | 97.7% | 99.8% | 89.8% | 94.6% | 70.3% | 28.4% | 88.8% | 84.3% | 104% | 97% | 81.7% | 103% | 67.3% | 104% | 86.8% |  | 73.4% | 94.5% | 89.7%
COc1cccc(NC(=O)c2sc3nc4c(cc3c2N)C(=O)CCC4)c1 | 21.8% | 74.9% | 56.5% | 27.8% | 1.73% (active) | 57.3% | -21.1% (active) | 22.5% | 41.1% | 0.646% (active) | 11.8% | 5.55% (active) | 50.1% | 14.7% | 41% | 39.2% |  | -7.27% (active) | 12.5% | 66.5%
COc1ccc(/C=C/C(=O)NCC(C)O)cc1 (centres undefined) | 93.5% | 91.5% | 94.5% | 89.1% | 101% | 101% | 85% | 83.2% | 100% | 104% | 103% | 122% | 101% | 100% | 90.7% | 94% | 99.7% | 92.8% | 101% | 
COc1ccc2c3c(c4ccccc4cc13)C(=O)N(CCN(C)CCN)C2=O | -71.4% (active) | -67.4% (active) | -44.4% (active) | -77.4% (active) | -69.2% (active) | -7.66% (active) | -77.2% (active) | -78.3% (active) | -97.9% (active) | -82.7% (active) | -86.6% (active) | -68% (active) | -75.7% (active) | -72.1% (active) | -94.3% (active) | -67.5% (active) | -88.9% (active) | -83% (active) | -83.2% (active) | 
COC(=O)[C@@H]1[C@H]2C[C@H]3c4[nH]c5cc(OC)ccc5c4CCN3C[C@@H]2C[C@H](OC(=O)/C=C/c2ccnc(OC)c2)[C@H]1OC | 86.4% | 89.3% | 83.2% | 87% | 102% | 22.5% | 73.3% | 89% | 91.2% | 76.3% | 91.8% | 99.3% | 67.6% | -54.6% (active) | 92.4% | 84.1% |  | 90.1% | 93.2% | 78.3%
c1ccc(CN2C(c3ccccc3)=Nc3ccccc3C2c2c[nH]c3ccccc23)cc1 (centres undefined) | 27.4% | 59.3% | 60.6% | 47.1% | 43.4% | -2.7% (active) | 51.7% | 65.5% | 46.7% | 18.3% | 85.4% | 4.88% (active) | 55.1% | 26.7% | 42.9% | 71.2% | 45.6% | 58.1% | 28.9% | 
O=C(c1ccccc1)C(CN1CCOCC1)c1ccccc1 (centres undefined) | 65.3% | 40.1% | 84.7% | 81% | 79.4% | 40.5% | -51.3% (active) | 95.3% | 31% | 25.5% | 28.9% | 7.04% (active) | -3.82% (active) | 33.2% | 25.9% | 27% |  | 37.3% | 27.8% | 51.5%
Nc1c(C(=O)Nc2c(Cl)cccc2Cl)sc2nc3c(cc12)CCCC3 | 84.1% | 91.4% | 94% | 50.1% | 66.4% | 89.2% | 62.8% | 66.5% | 103% | 70.3% | 88.4% | 14.8% | 59.2% | 82.5% | 87.9% | 80.9% | 75.8% | 75.8% | 46.6% | 
COC(=O)[C@]12CC[C@@H](C)[C@H](C)[C@@H]1C1=CC[C@@H]3[C@@]4(C)C(c5ncon5)=C[C@@](C)(CO)C4=CC[C@@]3(C)[C@]1(C)CC2 | -26.2% (active) | -34.7% (active) | 21.8% | -8.97% (active) | -33.4% (active) | -49.9% (active) | -77.5% (active) | 29.5% | -23.8% (active) | -46% (active) | -71.5% (active) | -21.2% (active) | -73.6% (active) | -49.3% (active) | -73.2% (active) | -7.68% (active) | -46.8% (active) | -86.2% (active) | -58.5% (active) | 
O=C(CI)Nc1ccc(O)c2ccccc12 | -7.45% (active) | -13.1% (active) | 104% | 46.9% | 32.5% | -24.8% (active) | -79.4% (active) | 64.8% | -22.5% (active) | -85.6% (active) | 41.9% | -16.2% (active) | -14% (active) | -11.8% (active) | -89.7% (active) | -0.419% (active) |  | -28.6% (active) | -58.9% (active) | 10.7%
Cc1cc(Nc2ccc(F)cc2)nc(N2CCN(c3ccnc4cc(Cl)ccc34)CC2)n1 | 28.9% | 57.5% | 46.8% | 59.8% | 11.6% | -7.85% (active) | 17.4% | 29.8% | 23.5% | -68% (active) | 35% | 6.26% (active) | 12.7% | 37.9% | 38.9% | 36.2% |  | 14% | 12.9% | 38.3%
O=S(=O)(NCCNc1cc(-c2cn(-c3ccccc3)nc2-c2cccc(O)c2)ccn1)c1ccc(Cl)cc1 | 36.6% | 45.9% | 56.8% | 51.4% | 26.3% | 33.8% | 32.3% | 31.1% | 12% | -48% (active) | 62.8% | 2.13% (active) | 34.5% | -2.86% (active) | 38% | 40.2% | 13.3% | 61.8% | 23.5% | 
C/C(=N/NC(N)=S)C(=O)O | 101% | 90.1% | 103% | 107% | 99.3% | 107% | 95.9% | 76% | 102% | 119% | 102% | 55.3% | 102% | 91.1% | 116% | 101% |  | 101% | 97.4% | 61.1%
Cc1[c-]onc1C.Cc1[c-]onc1C.[Ag].[Ag].[NH-]S(=O)(=O)c1ccc(N=Nc2cc(N=Nc3ccc(S([NH-])(=O)=O)cc3)c3c(NC(=O)C(Cl)Cl)cccc3c2OC(=O)C(Cl)Cl)cc1 | 94.8% | 94.8% | 96% | 84.7% | 57.3% | 6.01% (active) | -85.7% (active) | 80.5% | 104% | -46.9% (active) | 70.5% | 59.7% | 7.7% (active) | 45.8% | 89.2% | 84.5% |  | 92.8% | 103% | 78.5%
